Experimental data as given in paper PMC7862700, “An all-to-all approach to the identification of sequence-specific readers for epigenetic DNA modifications on cytosine”.

Tests used:
Test in all cases: DAPPL (digital affinity profiling via proximity ligation, sequencing); 10 mM Tris-HCl pH 7.5, 50 mM NaCl, 1 mM DTT, 4% glycerol, room temperature, 30 min; GST-TFs on glutathione beads, 16-mer random dsDNA library, 0.1% formaldehyde crosslink after washing; high values mean tight binding
FLI1 = biological target: T1, FLI1 (Homo sapiens, UniProt Q01543 1-452); details: protein: recombinant; tags: N-terminal GST; dsDNA, one strand shown
T1 sequence: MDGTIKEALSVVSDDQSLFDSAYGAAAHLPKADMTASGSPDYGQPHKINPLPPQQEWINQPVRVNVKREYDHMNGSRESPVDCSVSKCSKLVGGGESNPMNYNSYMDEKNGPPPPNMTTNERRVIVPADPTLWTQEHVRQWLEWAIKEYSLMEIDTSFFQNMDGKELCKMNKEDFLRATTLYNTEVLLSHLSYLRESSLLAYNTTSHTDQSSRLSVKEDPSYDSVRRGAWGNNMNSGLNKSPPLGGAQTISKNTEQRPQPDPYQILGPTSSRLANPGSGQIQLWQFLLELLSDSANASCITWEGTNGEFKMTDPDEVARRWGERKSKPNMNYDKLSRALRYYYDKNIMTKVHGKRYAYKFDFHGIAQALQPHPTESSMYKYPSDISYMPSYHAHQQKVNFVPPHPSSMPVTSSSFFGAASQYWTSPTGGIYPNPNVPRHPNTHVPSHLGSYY
In short: (§1)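 Binding signal is defined as a hexamer's read frequency for one factor over its frequency for the tag-only sample. To obtain reads, GST-fused human transcription factors were expressed in yeast, captured on glutathione beads, barcoded with DNA and pooled with that sample. Pools met 200 nmole of a 16-mer random double-stranded DNA library in Tris/NaCl/DTT/glycerol buffer for 30 min at room temperature before washing, 0.1% formaldehyde crosslinking, proximity ligation (BsaI/T4 ligase, 1 h, 37 °C), PCR and Illumina NextSeq500 sequencing.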

ELK1 = biological target: T2, ELK1 (Homo sapiens, UniProt P19419 1-428); details: protein: recombinant; tags: N-terminal GST; dsDNA, one strand shown
T2 sequence: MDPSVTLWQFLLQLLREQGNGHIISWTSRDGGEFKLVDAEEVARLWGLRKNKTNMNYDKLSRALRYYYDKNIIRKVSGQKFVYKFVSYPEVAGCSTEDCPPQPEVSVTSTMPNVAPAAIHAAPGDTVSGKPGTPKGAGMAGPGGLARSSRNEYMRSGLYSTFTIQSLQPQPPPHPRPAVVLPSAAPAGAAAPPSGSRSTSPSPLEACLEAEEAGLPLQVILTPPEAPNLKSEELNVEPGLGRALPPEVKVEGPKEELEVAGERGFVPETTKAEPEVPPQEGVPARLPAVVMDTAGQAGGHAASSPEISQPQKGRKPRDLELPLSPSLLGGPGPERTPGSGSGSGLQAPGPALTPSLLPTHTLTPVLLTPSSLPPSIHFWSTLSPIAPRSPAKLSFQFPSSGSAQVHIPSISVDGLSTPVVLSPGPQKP
In short: as §1

GABPA = biological target: T3, GABPA (Homo sapiens, UniProt Q06546 1-454); details: protein: recombinant; tags: N-terminal GST; dsDNA, one strand shown
T3 sequence: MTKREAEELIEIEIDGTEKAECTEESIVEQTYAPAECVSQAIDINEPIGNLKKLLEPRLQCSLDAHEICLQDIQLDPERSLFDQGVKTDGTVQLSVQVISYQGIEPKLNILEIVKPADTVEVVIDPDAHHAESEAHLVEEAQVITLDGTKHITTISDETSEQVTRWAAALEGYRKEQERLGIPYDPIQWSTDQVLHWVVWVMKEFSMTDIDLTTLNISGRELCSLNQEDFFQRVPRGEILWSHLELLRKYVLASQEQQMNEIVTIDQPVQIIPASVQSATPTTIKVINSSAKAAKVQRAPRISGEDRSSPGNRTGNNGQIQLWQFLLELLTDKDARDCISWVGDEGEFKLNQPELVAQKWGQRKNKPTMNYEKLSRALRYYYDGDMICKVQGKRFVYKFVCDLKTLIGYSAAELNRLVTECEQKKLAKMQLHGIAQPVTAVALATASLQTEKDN
In short: as §1

ERG = biological target: T4, ERG (Homo sapiens, UniProt P11308 1-479); details: protein: recombinant; tags: N-terminal GST; dsDNA, one strand shown
T4 sequence: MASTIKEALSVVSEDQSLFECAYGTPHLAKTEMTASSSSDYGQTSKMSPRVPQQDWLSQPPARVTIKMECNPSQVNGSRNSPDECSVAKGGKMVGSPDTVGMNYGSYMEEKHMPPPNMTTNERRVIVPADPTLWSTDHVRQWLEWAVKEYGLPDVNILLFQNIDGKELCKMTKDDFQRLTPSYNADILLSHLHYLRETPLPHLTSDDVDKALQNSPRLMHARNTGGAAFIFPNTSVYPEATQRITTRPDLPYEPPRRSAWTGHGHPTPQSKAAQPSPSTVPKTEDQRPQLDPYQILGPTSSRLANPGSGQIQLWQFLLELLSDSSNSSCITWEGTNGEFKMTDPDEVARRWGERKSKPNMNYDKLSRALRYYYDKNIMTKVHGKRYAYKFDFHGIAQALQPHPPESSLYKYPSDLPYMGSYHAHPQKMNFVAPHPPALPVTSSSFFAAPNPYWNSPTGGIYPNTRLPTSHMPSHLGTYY
In short: as §1

ELF1 = ELF1 (Homo sapiens, UniProt P32519 1-619); details: protein: recombinant; tags: N-terminal GST; dsDNA, one strand shown
Sequence of ELF1 (P32519 whole entry): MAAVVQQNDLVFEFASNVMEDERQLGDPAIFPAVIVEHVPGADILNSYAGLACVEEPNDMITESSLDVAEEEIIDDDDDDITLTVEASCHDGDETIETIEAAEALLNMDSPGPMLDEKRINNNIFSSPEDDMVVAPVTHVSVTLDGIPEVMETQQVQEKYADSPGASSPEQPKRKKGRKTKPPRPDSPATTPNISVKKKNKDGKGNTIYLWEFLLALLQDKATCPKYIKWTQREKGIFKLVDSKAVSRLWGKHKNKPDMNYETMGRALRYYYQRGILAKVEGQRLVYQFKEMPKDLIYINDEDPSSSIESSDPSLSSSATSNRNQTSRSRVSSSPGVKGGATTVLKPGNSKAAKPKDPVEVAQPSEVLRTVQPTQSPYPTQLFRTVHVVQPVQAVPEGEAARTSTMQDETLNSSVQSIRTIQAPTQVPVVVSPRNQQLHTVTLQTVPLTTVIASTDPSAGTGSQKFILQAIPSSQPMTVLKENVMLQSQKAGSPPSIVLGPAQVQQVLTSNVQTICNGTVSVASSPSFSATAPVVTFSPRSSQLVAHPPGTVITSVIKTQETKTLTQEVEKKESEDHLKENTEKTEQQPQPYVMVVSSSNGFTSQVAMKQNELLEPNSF
In short: as §1

EHF = biological target: T5, EHF (Homo sapiens, UniProt Q9NZC4 1-300); details: protein: recombinant; tags: N-terminal GST; dsDNA, one strand shown
T5 sequence: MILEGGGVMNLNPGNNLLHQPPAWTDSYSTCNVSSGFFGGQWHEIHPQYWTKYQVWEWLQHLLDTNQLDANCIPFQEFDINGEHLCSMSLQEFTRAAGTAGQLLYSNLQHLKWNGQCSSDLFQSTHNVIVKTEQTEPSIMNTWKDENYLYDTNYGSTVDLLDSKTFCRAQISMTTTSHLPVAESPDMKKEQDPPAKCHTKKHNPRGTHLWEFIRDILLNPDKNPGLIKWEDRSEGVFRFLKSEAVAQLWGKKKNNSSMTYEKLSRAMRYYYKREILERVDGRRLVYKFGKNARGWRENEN
In short: as §1

SPI1 = SPI1 (Homo sapiens, UniProt P17947 1-270); details: protein: recombinant; tags: N-terminal GST; dsDNA, one strand shown
In short: as §1

SPIB = SPIB (Homo sapiens, UniProt Q01892 1-262); details: protein: recombinant; tags: N-terminal GST; dsDNA, one strand shown
Sequence of SPIB (Q01892 whole entry): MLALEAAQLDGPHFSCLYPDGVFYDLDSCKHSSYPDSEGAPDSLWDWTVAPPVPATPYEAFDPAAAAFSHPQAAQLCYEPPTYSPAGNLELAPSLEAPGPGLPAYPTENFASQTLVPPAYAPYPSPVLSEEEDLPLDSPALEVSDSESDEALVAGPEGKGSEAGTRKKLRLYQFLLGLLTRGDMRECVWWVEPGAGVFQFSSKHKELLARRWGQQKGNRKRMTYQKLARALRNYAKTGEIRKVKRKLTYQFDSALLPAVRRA
In short: as §1

ELK3 = biological target: T6, ELK3 (Homo sapiens, UniProt P41970 1-407); details: protein: recombinant; tags: N-terminal GST; dsDNA, one strand shown
T6 sequence: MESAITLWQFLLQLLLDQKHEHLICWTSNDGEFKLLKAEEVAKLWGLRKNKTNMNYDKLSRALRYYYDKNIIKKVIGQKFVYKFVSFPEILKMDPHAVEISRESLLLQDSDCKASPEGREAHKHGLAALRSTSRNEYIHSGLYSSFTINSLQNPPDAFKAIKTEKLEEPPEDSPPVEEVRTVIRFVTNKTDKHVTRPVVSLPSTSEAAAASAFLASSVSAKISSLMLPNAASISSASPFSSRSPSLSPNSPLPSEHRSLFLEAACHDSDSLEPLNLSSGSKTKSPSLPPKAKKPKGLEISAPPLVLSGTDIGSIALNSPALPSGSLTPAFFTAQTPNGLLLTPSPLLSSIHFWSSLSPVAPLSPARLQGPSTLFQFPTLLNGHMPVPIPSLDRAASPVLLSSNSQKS
In short: as §1

FEV = biological target: T7, FEV (Homo sapiens, UniProt Q99581 1-238); details: protein: recombinant; tags: N-terminal GST; dsDNA, one strand shown
T7 sequence: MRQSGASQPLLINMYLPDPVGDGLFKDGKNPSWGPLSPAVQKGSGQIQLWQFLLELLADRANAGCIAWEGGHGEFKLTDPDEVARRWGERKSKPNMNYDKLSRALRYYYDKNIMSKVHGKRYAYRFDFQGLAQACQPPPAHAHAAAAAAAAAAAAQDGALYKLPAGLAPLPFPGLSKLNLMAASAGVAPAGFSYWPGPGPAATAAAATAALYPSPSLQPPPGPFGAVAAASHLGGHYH
In short: as §1

ETV5 = ETV5 (Homo sapiens, UniProt P41161 1-510); details: protein: recombinant; tags: N-terminal GST; dsDNA, one strand shown
Sequence of ETV5 (P41161 whole entry): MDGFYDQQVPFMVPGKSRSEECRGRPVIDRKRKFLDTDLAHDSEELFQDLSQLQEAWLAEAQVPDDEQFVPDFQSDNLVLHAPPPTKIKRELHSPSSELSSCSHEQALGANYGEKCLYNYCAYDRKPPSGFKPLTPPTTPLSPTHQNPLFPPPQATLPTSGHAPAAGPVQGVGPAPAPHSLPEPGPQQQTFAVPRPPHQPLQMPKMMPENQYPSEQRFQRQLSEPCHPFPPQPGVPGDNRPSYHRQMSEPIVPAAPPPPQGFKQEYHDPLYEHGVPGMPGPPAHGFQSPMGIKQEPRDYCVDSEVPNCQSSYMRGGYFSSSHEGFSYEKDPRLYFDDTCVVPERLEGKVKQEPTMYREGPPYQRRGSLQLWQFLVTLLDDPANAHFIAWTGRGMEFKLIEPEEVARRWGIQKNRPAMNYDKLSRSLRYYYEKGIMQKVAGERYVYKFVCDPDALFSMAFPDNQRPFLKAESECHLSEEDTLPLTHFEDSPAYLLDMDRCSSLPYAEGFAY
In short: as §1

HSF1 = HSF1 (Homo sapiens, UniProt Q00613 1-529); details: protein: recombinant; tags: N-terminal GST; chain copies: 3; dsDNA, one strand shown
Sequence of HSF1 (Q00613 whole entry): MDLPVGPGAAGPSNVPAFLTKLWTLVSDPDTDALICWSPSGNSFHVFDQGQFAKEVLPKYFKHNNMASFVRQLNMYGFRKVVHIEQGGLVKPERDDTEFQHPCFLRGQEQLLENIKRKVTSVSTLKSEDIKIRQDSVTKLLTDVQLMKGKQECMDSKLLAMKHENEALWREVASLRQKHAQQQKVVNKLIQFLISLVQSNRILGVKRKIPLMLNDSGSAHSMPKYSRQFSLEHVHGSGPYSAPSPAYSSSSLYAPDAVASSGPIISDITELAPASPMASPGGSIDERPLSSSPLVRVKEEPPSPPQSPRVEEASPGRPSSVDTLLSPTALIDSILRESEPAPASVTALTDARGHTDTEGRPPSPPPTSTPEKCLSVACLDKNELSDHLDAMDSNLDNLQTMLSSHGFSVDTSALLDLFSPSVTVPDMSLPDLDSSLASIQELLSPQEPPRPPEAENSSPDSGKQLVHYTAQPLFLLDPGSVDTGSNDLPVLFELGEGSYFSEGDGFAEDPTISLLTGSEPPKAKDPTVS
In short: as §1

SPIC = biological target: T8, SPIC (Homo sapiens, UniProt Q8N5J4 1-248); details: protein: recombinant; tags: N-terminal GST; dsDNA, one strand shown
T8 sequence: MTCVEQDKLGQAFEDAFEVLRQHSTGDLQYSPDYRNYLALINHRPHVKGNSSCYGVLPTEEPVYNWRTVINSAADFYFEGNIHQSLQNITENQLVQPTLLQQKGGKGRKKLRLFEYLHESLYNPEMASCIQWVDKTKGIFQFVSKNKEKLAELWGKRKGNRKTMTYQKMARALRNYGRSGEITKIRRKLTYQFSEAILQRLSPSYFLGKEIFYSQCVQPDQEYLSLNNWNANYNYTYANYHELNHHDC
In short: as §1

ELF4 = ELF4 (Homo sapiens, UniProt Q99607 1-663); details: protein: recombinant; tags: N-terminal GST; dsDNA, one strand shown
Sequence of ELF4 (Q99607 whole entry): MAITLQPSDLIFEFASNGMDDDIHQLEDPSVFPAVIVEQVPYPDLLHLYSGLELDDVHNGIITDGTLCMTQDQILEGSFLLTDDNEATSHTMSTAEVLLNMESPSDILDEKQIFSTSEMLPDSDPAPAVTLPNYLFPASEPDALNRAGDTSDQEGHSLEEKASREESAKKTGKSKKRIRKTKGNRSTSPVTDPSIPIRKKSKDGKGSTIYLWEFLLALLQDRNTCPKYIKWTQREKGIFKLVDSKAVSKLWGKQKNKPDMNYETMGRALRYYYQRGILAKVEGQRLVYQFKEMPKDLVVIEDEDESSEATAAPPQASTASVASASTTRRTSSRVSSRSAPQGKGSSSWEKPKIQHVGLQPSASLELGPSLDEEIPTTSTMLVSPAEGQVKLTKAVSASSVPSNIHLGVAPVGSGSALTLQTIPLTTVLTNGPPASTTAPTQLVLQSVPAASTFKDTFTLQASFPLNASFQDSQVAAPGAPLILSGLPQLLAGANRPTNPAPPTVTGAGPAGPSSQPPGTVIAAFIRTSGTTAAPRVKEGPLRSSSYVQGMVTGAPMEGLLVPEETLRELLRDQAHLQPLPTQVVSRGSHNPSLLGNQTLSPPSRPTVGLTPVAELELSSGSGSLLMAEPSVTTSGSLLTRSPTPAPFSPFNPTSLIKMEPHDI
In short: as §1

ELK4 = biological target: T9, ELK4 (Homo sapiens, UniProt P28324-2 1-405); details: protein: recombinant; tags: N-terminal GST; dsDNA, one strand shown
T9 sequence: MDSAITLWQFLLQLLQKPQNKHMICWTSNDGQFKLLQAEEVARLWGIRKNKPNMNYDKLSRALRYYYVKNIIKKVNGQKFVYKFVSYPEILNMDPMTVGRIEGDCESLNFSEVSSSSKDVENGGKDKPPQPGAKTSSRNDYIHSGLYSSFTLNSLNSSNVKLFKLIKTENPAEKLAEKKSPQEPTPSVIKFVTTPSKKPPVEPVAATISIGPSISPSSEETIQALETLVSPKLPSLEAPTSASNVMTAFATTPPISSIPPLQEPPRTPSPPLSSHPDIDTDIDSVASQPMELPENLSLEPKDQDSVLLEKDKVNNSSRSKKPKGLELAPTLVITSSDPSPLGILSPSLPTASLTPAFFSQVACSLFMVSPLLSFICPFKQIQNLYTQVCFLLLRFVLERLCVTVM
In short: as §1

ETV2 = biological target: T10, ETV2 (Homo sapiens, UniProt O00321 1-342); details: protein: recombinant; tags: N-terminal GST; dsDNA, one strand shown
T10 sequence: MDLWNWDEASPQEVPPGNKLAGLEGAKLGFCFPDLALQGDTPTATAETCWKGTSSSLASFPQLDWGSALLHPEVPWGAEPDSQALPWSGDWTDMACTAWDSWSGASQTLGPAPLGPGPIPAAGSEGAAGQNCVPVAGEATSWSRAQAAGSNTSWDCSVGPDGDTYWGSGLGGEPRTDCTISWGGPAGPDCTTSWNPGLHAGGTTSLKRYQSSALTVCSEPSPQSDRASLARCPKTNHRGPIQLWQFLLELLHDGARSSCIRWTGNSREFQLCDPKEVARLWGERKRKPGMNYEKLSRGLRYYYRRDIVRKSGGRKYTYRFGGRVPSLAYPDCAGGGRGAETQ
In short: as §1

ETV1 = ETV1 (Homo sapiens, UniProt P50549 1-477); details: protein: recombinant; tags: N-terminal GST; dsDNA, one strand shown
Sequence of ETV1 (P50549 whole entry): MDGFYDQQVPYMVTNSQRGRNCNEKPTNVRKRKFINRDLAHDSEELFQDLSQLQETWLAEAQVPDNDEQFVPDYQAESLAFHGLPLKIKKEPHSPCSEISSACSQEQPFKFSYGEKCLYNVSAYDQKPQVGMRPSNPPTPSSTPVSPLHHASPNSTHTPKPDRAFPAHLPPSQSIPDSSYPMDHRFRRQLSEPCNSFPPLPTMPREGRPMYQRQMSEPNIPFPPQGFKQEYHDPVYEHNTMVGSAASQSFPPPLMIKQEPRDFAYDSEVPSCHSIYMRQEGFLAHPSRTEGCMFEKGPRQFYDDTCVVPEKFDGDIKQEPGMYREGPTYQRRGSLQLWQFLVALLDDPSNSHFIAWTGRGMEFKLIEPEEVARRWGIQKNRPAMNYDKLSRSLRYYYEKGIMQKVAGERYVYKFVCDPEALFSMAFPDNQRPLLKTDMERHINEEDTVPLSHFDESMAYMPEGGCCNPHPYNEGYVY
In short: as §1

Sequence: TTCACA
- binding signal (FLI1): 1.27 fold enrichment (6-mer frequency, TF over GST control)
- binding signal (ELK1): 1.17 fold enrichment (6-mer frequency, TF over GST control)
- binding signal (GABPA): 1.23 fold enrichment (6-mer frequency, TF over GST control)
- binding signal (ERG): 1.18 fold enrichment (6-mer frequency, TF over GST control)
- binding signal (ELF1): 1.16 fold enrichment (6-mer frequency, TF over GST control)
- binding signal (EHF): 1.2 fold enrichment (6-mer frequency, TF over GST control)
- binding signal (SPI1): 1.08 fold enrichment (6-mer frequency, TF over GST control)
- binding signal (SPIB): 1.25 fold enrichment (6-mer frequency, TF over GST control)
- binding signal (ELK3): 1.26 fold enrichment (6-mer frequency, TF over GST control)
- binding signal (FEV): 1.17 fold enrichment (6-mer frequency, TF over GST control)
- binding signal (ETV5): 1.16 fold enrichment (6-mer frequency, TF over GST control)
- binding signal (HSF1): 1.04 fold enrichment (6-mer frequency, TF over GST control)
- binding signal (SPIC): 1.08 fold enrichment (6-mer frequency, TF over GST control)
- binding signal (ELF4): 1.17 fold enrichment (6-mer frequency, TF over GST control)
- binding signal (ELK4): 1.28 fold enrichment (6-mer frequency, TF over GST control)
- binding signal (ETV2): 1.28 fold enrichment (6-mer frequency, TF over GST control)
- binding signal (ETV1): 1.25 fold enrichment (6-mer frequency, TF over GST control)

Sequence: CGATAG
- binding signal (FLI1): 1.07 fold enrichment (6-mer frequency, TF over GST control)
- binding signal (ELK1): 1.11 fold enrichment (6-mer frequency, TF over GST control)
- binding signal (GABPA): 1.18 fold enrichment (6-mer frequency, TF over GST control)
- binding signal (ERG): 1.16 fold enrichment (6-mer frequency, TF over GST control)
- binding signal (ELF1): 1.15 fold enrichment (6-mer frequency, TF over GST control)
- binding signal (EHF): 1.05 fold enrichment (6-mer frequency, TF over GST control)
- binding signal (SPI1): 1.1 fold enrichment (6-mer frequency, TF over GST control)
- binding signal (SPIB): 1.07 fold enrichment (6-mer frequency, TF over GST control)
- binding signal (ELK3): 1.11 fold enrichment (6-mer frequency, TF over GST control)
- binding signal (FEV): 1.15 fold enrichment (6-mer frequency, TF over GST control)
- binding signal (ETV5): 1.18 fold enrichment (6-mer frequency, TF over GST control)
- binding signal (HSF1): 1.14 fold enrichment (6-mer frequency, TF over GST control)
- binding signal (SPIC): 1.18 fold enrichment (6-mer frequency, TF over GST control)
- binding signal (ELF4): 1.12 fold enrichment (6-mer frequency, TF over GST control)
- binding signal (ELK4): 1.16 fold enrichment (6-mer frequency, TF over GST control)
- binding signal (ETV2): 1.16 fold enrichment (6-mer frequency, TF over GST control)
- binding signal (ETV1): 1.16 fold enrichment (6-mer frequency, TF over GST control)
